The results in this text go back to PubChem BioAssay (EPA / NIEHS).

The structures appear in SMILES notation. Activity calls are given as the source filed them. How the source made its calls: active means hit-call score of the fitted dose curve at least 0.9, where 1 is the maximum; inactive means score below 0.9.

Holding throughout (conditions): mRNA level, 48 h; actives raise or lower the signal
Read-out in assay [1]: Cytochrome P450 7A1 (Homo sapiens) (UniProt P22680)
The experiment in a line: LTEA_HepaRG_CYP7A1: Life Technologies and Expression Analysis (LTEA) Assay for Cytochrome P450 7A1 (CYP7A1) using HepaRG (AID 2283496). In short, it runs like this:
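HepaRG cells plated 48 h, then switched to serum-free induction medium and exposed in duplicate for 48 h to 8-point half-log series from 100 uM in 0.5% DMSO. CYP7A1 mRNA by qRT-PCR (TaqMan), normalized to ACTB/GAPDH/POLR2A; bidirectional fit versus DMSO.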

Read-out in assay [2]: Glutathione S-Transferase (GSTA2), GSTA2 (gene 2939)
The experiment in a line: LTEA_HepaRG_GSTA2: Life Technologies and Expression Analysis (LTEA) Assay for Glutathione S-Transferase (GSTA2) using HepaRG (AID 2283497). Put shortly:
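Differentiated human HepaRG cells were exposed in duplicate for 48 h in serum-free induction medium, 8 points from 100 uM top in half-log steps, 0.5% DMSO. GSTA2 mRNA was measured by TaqMan qRT-PCR, normalized to ACTB, GAPDH and POLR2A; bidirectional fit versus DMSO.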

Read-out in assay [3]: Glutamate-cysteine ligase catalytic (GCLC), GCLC (gene 2729)
The experiment in a line: LTEA_HepaRG_GCLC: Life Technologies and Expression Analysis (LTEA) Assay for Glutamate-cysteine ligase catalytic (GCLC) using HepaRG (AID 2283498). In short, it runs like this: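 Differentiated HepaRG cells exposed 48 h in serum-free induction medium, eight-point half-log series topping at 100 uM in 0.5% DMSO, duplicates. GCLC mRNA by qRT-PCR normalized to ACTB, GAPDH and POLR2A, fitted bidirectionally versus DMSO.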

Read-out in assay [4]: growth arrest and DNA damage 45 (GADD45G), GADD45G (gene 10912)
The experiment in a line: LTEA_HepaRG_GADD45G: Life Technologies and Expression Analysis (LTEA) Assay for growth arrest and DNA damage 45 (GADD45G) using HepaRG (AID 2283499). In short, it runs like this: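 Gain or loss of GADD45G mRNA, quantified by TaqMan qRT-PCR against three housekeeping genes, is fitted in both directions relative to 0.5% DMSO. Human HepaRG cultures receive test chemical for 48 h at up to 100 uM.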

Read-out in assay [5]: Glutamate-cysteine ligase regulatory (GCLM), GCLM (gene 2730)
The experiment in a line: LTEA_HepaRG_GCLM: Life Technologies and Expression Analysis (LTEA) Assay for Glutamate-cysteine ligase regulatory (GCLM) using HepaRG (AID 2283500). In short, it runs like this: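 Cells were plated, cultured 48 h, switched to serum-free induction medium, then dosed in duplicate for 48 h at eight half-log concentrations up to 100 uM. RNA was then profiled by qRT-PCR; gain or loss versus DMSO was fitted.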

Read-out in assay [6]: Glutathione S-transferase M3 (GSTM3), GSTM3 (gene 2947)
The experiment in a line: LTEA_HepaRG_GSTM3: Life Technologies and Expression Analysis (LTEA) Assay for Glutathione S-transferase M3 (GSTM3) using HepaRG (AID 2283501). In short, it runs like this:
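HepaRG, plated 48 h, then serum-free induction medium; test chemical 48 h, duplicate; 100 uM top, half-log x8, 0.5% DMSO. Read-out: GSTM3 mRNA (TaqMan qRT-PCR, Fluidigm array). Bidirectional fit vs DMSO.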

Read-out in assay [7]: Heat shock 70 kDa protein 1 (HSPA1A), gene 3303
The experiment in a line: LTEA_HepaRG_HSPA1A: Life Technologies and Expression Analysis (LTEA) Assay for Heat shock 70 kDa protein 1 (HSPA1A) using HepaRG (AID 2283502). In short, it runs like this:
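Readout is HSPA1A transcript level by microfluidic qRT-PCR, normalized to three housekeeping genes and analysed for gain or loss of signal relative to 0.5% DMSO. Human HepaRG cultures received test chemicals for 48 h at up to 100 uM.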

Read-out in assay [8]: Hypoxia-inducible factor 1-alpha (Homo sapiens) (UniProt Q16665)
The experiment in a line: LTEA_HepaRG_HIF1A: Life Technologies and Expression Analysis (LTEA) Assay for Hypoxia-inducible factor 1 (HIF1A) Trancription factor using HepaRG (AID 2283503). In short, it runs like this: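 Differentiated HepaRG cells in serum-free induction medium exposed 48 h, in duplicate, to 8-point half-log series from 100 uM in 0.5% DMSO. HIF1A mRNA measured by TaqMan qRT-PCR, normalized to ACTB/GAPDH/POLR2A, fitted bidirectionally versus DMSO.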

Read-out in assay [9]: 3-Hydroxy-3-Methylglutaryl-CoA Synthase 2 (HMGCS2), HMGCS2 (gene 3158)
The experiment in a line: LTEA_HepaRG_HMGCS2: Life Technologies and Expression Analysis (LTEA) Assay for 3-Hydroxy-3-Methylglutaryl-CoA Synthase 2 (HMGCS2) using HepaRG (AID 2283504). In short, it runs like this: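 HepaRG, plated 48 h then switched to serum-free induction media; cmpd 8-pt, max 100 uM, 1/2-log, 0.5% DMSO, n=2, 48 h. HMGCS2 mRNA by Fluidigm TaqMan qRT-PCR, ACTB/GAPDH/POLR2A norm; bidirectional fit vs DMSO.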

Read-out in the next assay: HGF (gene 3082)
The experiment in a line: LTEA_HepaRG_HGF: Life Technologies and Expression Analysis (LTEA) Assay for Hepatocyte Growth Facto (HGF) using HepaRG (AID 2283505). In short, it runs like this:
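Read-out is HGF transcript level by qRT-PCR, normalized to three housekeeping genes, fitted bidirectionally against 0.5% DMSO vehicle. Human HepaRG cells received test chemicals for 48 h at up to 100 uM.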

Hypoxia-inducible factor 1-alpha (Homo sapiens), sequence (Q16665 whole entry, looked up): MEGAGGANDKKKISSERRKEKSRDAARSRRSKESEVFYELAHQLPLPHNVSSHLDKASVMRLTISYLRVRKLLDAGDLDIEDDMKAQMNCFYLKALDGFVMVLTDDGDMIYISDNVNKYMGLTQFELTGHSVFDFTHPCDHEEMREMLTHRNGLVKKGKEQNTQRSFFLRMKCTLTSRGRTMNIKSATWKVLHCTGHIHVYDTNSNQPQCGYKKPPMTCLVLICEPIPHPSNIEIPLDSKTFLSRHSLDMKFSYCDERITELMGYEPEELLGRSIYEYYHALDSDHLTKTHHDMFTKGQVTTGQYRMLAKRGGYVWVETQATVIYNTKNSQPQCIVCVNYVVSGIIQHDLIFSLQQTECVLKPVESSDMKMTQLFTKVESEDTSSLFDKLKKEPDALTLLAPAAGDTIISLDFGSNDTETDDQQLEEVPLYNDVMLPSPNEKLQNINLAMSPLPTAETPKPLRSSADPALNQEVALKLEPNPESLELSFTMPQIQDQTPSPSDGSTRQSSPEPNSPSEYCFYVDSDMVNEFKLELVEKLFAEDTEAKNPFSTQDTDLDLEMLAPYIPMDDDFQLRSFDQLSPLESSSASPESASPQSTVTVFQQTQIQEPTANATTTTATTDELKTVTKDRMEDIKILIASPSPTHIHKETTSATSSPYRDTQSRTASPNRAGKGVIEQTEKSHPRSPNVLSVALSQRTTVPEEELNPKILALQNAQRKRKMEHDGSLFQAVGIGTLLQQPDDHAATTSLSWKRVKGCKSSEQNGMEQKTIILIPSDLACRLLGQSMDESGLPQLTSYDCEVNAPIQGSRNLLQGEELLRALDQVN

As usually defined, the AC50 is the midpoint of the concentration-response curve, whichever way the signal moves. On to `Cc1[nH]cnc1C[C@H]1CCc2c(C)c3ccccc3n2C1=O`, for which the AC50 in [1] was 22.6 µM (active); in assay [2], 30.5 µM (active); in [3], 29.7 µM (active); in assay [4], 81.1 µM (active); in [7] it was 56.9 µM (active); in assay [8] it was 24.3 µM (active). For the same compound, the AC50 is 23.8 µM (active) in [9] and 10.2 µM (active) in the assay with HGF (gene 3082). The compound was called inactive in assay [5] and in [6].

With `CCOCCOCCOCCO`, the call in assay [1], in assay [2], in [3], in assay [4], in [5] and in [6] was inactive. In addition, the result (in assay [7]; in assay [8]; in assay [9]; in the assay with HGF (gene 3082)) was inactive.

As to `CCc1cc(SCc2sc(-c3ccc(C(F)(F)F)cc3)nc2CN2CCN(c3ccc(OC)cc3)CC2)ccc1OCC(=O)O`, the AC50 in assay [1] was 7.1 µM (active); in assay [2], 77 µM (active); in assay [3] it was 94.1 µM (active); in assay [4], 91.2 µM (active); in assay [5] it was 26.5 µM (active); in assay [7] it was 89.4 µM (active). For the same compound, the results for the half-maximal activity concentration (AC50) (in assay [8]; in assay [9]; with HGF (gene 3082)) were 91.1 µM (active), 77.1 µM (active) and 7.66 µM (active), respectively. Moreover, the result in [6] was inactive.

`CC/C(=C\C(=N/O)C(N)=O)C(C)[N+](=O)[O-]` (stereo not given): the call in assay [1], in [2], in [3], in [4], in assay [5] and in [6] was inactive. Besides, the call (in [7]; in assay [8]; in [9]; in the assay with HGF (gene 3082)) was inactive.

As for `O=C(O)c1cccc(Oc2ccccc2)c1`, the compound was classed as inactive in assay [1], in assay [2], in [3], in assay [4], in assay [5] and in [6]. Also, the compound was classed as inactive (in assay [7]; in assay [8]; in assay [9]; with HGF (gene 3082)).

Take `COc1cccc(-c2ccc(/C=C\CN3CCCCCC3)cc2Cl)c1`: the AC50 in assay [1] is 69.2 µM (active); in assay [2] it was 71 µM (active); in [4] it was 45.2 µM (active); in assay [5], 68.7 µM (active); in assay [6], 79.1 µM (active); in assay [7], 67.9 µM (active). In addition, the half-maximal activity concentration (AC50) is 83 µM (active) in [8] and 83.9 µM (active) in assay [9]. Further, the call (in [3]; in the assay with HGF (gene 3082)) was inactive.

Consider `CCN(C(=O)c1cc(C)cc(OC[C@H](C)Nc2ccncc2)c1)C(C)C`, for which the AC50 was 50.5 µM (active) in assay [1], 33.8 µM (active) in assay [4], 33.8 µM (active) in [9] and 33.8 µM (active) with HGF (gene 3082). Moreover, the call in assay [2], in assay [3], in [5], in [6], in [7] and in [8] was inactive.

Consider `O=c1[nH]c2ccc(S(=O)CCN3CCC(Cc4ccc(F)cc4)CC3)cc2o1` (stereo not given), for which the AC50 is 72.5 µM (active) in assay [1]; 87.5 µM (active) in assay [2]; 71.6 µM (active) in [4]; 50 µM (active) in assay [5]; 50 µM (active) in assay [7]; 74.7 µM (active) in assay [9]. In addition, the outcome (in [3]; in assay [6]; in [8]; with HGF (gene 3082)) was inactive.

For `COC(=O)CC(=O)OC`, the AC50 in assay [1] was 50 µM (active). The result in assay [2], in assay [3], in [4], in assay [5], in [6] and in assay [7] was inactive. The compound was called inactive (in [8]; in [9]; with HGF (gene 3082)).

For `COC(=O)c1ccccc1O`, the call in [1], in assay [2], in assay [3], in assay [4], in assay [5] and in [6] was inactive. The outcome (in assay [7]; in assay [8]; in assay [9]; with HGF (gene 3082)) was inactive.

Consider `C[C@](N)(Cc1ccc(O)c(O)c1)C(=O)O`, for which the result in assay [1], in assay [2], in [3], in [4], in [5] and in assay [6] was inactive. The call (in assay [7]; in [8]; in [9]; in the assay with HGF (gene 3082)) was inactive.

For the compound `COCCOCCOCCOC`, the call in [1], in assay [2], in assay [3], in [4], in assay [5] and in assay [6] was inactive. Also, the outcome (in assay [7]; in [8]; in assay [9]; in the assay with HGF (gene 3082)) was inactive.

As to `Cn1c(=O)cc(Oc2ccc(F)cc2F)c2cnc(NCC(C)(C)O)nc21`, the outcome in assay [1], in assay [2], in assay [3], in assay [5], in [6] and in assay [7] was inactive. In addition, the call (in assay [8]; in assay [9]; with HGF (gene 3082)) was inactive. Also, the concentration at half-maximal activity (AC50) in assay [4] is 9.17 µM (active).

Consider `COc1ccc(/C=C/S(=O)(=O)NC(=O)c2ccc(C)cc2Cl)cc1`, for which the call in assay [1], in assay [3], in assay [4], in assay [5], in [6] and in [7] was inactive. Also, the compound was classed as inactive (in assay [8]; in [9]; in the assay with HGF (gene 3082)). In addition, the AC50 in assay [2] is 80.8 µM (active).

In the case of `CCOCCO`, the outcome in assay [1], in [2], in assay [3], in assay [4], in [5] and in assay [6] was inactive. In addition, the compound was classed as inactive (in assay [7]; in assay [8]; in [9]; in the assay with HGF (gene 3082)).

Consider `CCOc1cccc(-n2cc(C(=O)N3CCN(c4cc(C(=O)O)c5ccccc5c4)CC3)nc2-c2ccc(C)cc2)c1`, for which the AC50 in assay [1] is 33.6 µM (active); in assay [2], 32.3 µM (active); in assay [3], 79.2 µM (active); in assay [4], 13.1 µM (active); in assay [5] it was 11.5 µM (active); in [7], 86.5 µM (active). Moreover, the AC50 in assay [8] is 75 µM (active); in assay [9], 33.7 µM (active); with HGF (gene 3082) it was 21.1 µM (active). In assay [6], the outcome was inactive.

On to `Cc1c(-c2cccnc2)c2ccccc2n1CCCCC(=O)O`, for which the outcome in assay [1], in assay [2], in assay [3], in [4], in assay [5] and in assay [6] was inactive. The compound was classed as inactive (in assay [7]; in [8]; in assay [9]; with HGF (gene 3082)).

For `CC(C)CCCCCCOC(=O)c1ccc(C(=O)OCCCCCCC(C)C)c(C(=O)OCCCCCCC(C)C)c1`, the outcome in assay [1], in assay [2], in assay [3], in assay [4], in assay [5] and in [6] was inactive. In addition, the outcome (in assay [7]; in assay [8]; in assay [9]; with HGF (gene 3082)) was inactive.

`C=CCCCCCCCCC(=O)O`: the compound was classed as inactive in [1], in assay [2], in assay [3], in assay [4], in assay [5] and in assay [6]. In addition, the result (in assay [7]; in assay [8]; in assay [9]; with HGF (gene 3082)) was inactive.
